Experimental data as given in the supplement of paper PMC8183993.
Where “and” joins values, the source holds several entries; their conditions need not be identical. Equal values may be shown once. Where a name gives a salt, the structure may show the parent alone. ± gives the standard deviation of the averaged measurements. Over roughly 3,100 compounds, “mean cytoplasmic OPP incorporation (global translation) relative to DMSO” has its median near 100; the lowest 2% begin near 56. Only a selection was taken, and the lowest values are over-represented in it overall.

test system: U2OS; assay: mean cytoplasmic OPP incorporation (global translation) relative to DMSO (% of DMSO); higher = more protein synthesis; conditions: 10 µM; 24 h
Procedure: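 Primary image-based screen in U2OS cells: compounds at 10 uM for 24 h, then a 1 h o-propargyl-puromycin (OPP) pulse, click labelling, and high-throughput microscopy. Mean cytoplasmic OPP intensity and nuclei count were normalised to DMSO wells within each plate (DMSO = 100) and averaged over triplicate plates.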

Structure (SMILES) | mean cytoplasmic OPP incorporation
O=C(CCCCCCC(=O)Nc1cccnc1)NO [Pyroxamide] | 65.9
NC(C(=O)O)c1cc(O)cc(O)c1 (racemic) | 107
C[C@H]1O[C@@H](O[C@H]2[C@@H](O)C[C@H](O[C@H]3[C@@H](O)C[C@H](O[C@H]4CC[C@@]5(C)[C@H](CC[C@@H]6[C@@H]5C[C@@H](O)[C@]5(C)[C@@H](C7=CC(=O)OC7)CC[C@]65O)C4)O[C@@H]3C)O[C@@H]2C)C[C@H](O)[C@@H]1O [Digoxin] | 19
C[C@@H](NCc1cc(Br)cc2[nH]c(=O)c(=O)[nH]c12)P(=O)(O)O | 96.4
O=C(Cc1ccccc1)Nc1cccc(C(=O)Nc2ccccc2C(=O)O)c1 | 106
Cc1ccc(C(=O)c2cc(/C=C/C(=O)NO)n(C)c2)cc1 | 99.3
O=C(NC[C@H](O)CN1CCc2ccccc2C1)c1ccnc(NC2CCC2)c1 | 107
NCC1CCN(c2nccc(-c3ccc4ccccc4c3)n2)CC1 | 88.3
Cc1ccc(C(=O)Nc2ccc(CN3CCN(C)CC3)c(C(F)(F)F)c2)cc1C#Cc1cnc2cccnn12 | 32.7
CC[C@H](C)[C@H](N)C(=O)N1CCSC1 [P32/98 hemifumarate salt] | 107
O=C(NCCN1CCCCC1)c1ccc(I)cc1 [N-[2-(Piperidinylamino)ethyl]-4-iodobenzamide] | 100
CC1=C(/C=C/C(C)=C\C=C\C(C)=C\C(=O)O)C(C)(C)CCC1 [9-cis Retinoic acid] | 96.4
Cc1ccc(NC(=O)c2ccc(CN3CC[C@H](N(C)C)C3)c(C(F)(F)F)c2)cc1Nc1nccc(-c2cncnc2)n1 [Bafetinib (INNO-406)] | 118
Cc1ccnc(NS(=O)(=O)c2ccc(NC(=O)Nc3ccc(S(=O)(=O)Nc4nccc(C)n4)cc3)cc2)n1 | 96.2
COC1CCC(C(=O)c2ccc3nc4c(cc3c2)CCCO4)CC1 (centres undefined) | 98.8
Cc1c(C(=O)NC2CCCCC2)sc2nc3ccc(N)cc3n12 | 106
N#CC[C@H](C1CCCC1)n1cc(-c2ncnc3[nH]ccc23)cn1 | 83.53 ± 0.64
C=CC(=O)N1CCC[C@@H](n2nc(-c3ccc(Oc4ccccc4)cc3)c3c(N)ncnc32)C1 | 105 ± 2.3
O=C(O)c1ccc(-c2ccc3cc(O)c(C45CC6CC(CC(C6)C4)C5)cc3c2)cc1 | 98.8
C[C@H](Cn1cnc2c(N)ncnc21)OCP(=O)(O)O [Tenofovir (Viread)] | 99.5
Cc1ccccc1-n1c(Cn2nc(-c3cccc(O)c3)c3c(N)ncnc32)nc2cccc(C)c2c1=O | 102

Structure (SMILES) | mean cytoplasmic OPP incorporation
CC(C)n1nc(-c2cc3cc(O)ccc3[nH]2)c2c(N)ncnc21 [Torkinib (PP242)] | 52.5
Cn1cc(C2=C(c3cn(CCCSC(=N)N)c4ccccc34)C(=O)NC2=O)c2ccccc21 [Ro 31-8220 mesylate] | 62.4
C=CC(=O)Nc1cccc(Oc2nc(Nc3ccc(N4CCN(C)CC4)cc3)ncc2Cl)c1 | 64.9
CC1=C(/C=C/C(C)=C/C=C/C(C)=C\CO)C(C)(C)CCC1 [13-cis-Retinol] | 90.9
Nc1ccccc1NC(=O)CCCCCCC(=O)Nc1ccccc1 | 92.9
COc1cccc(/C=N/N=C/c2cccc(OC)c2)c1 | 99.7
Oc1ccc(-c2nc3cc(O)cc(Br)c3o2)cc1 | 89.5
NC(=O)Nc1cc(-c2cccc(F)c2)sc1C(=O)N[C@H]1CCCNC1 | 25.1
CC(=O)C1=C(O)C=C2Oc3c(C(C)=O)c(O)c(C)c(O)c3[C@]2(C)C1=O [Usnic acid] | 101
CC(=Nc1ccccc1N)c1c(C)cc(=O)n(O)c1O | 95.7
CS(=O)(=O)Nc1ccc([N+](=O)[O-])cc1Oc1ccccc1 [Nimesulide] | 97.3 ± 5.5
CC(C)n1nc(-c2ccc3oc(N)nc3c2)c2c(N)ncnc21 | 53.5 ± 16
Cc1ccc(C(=O)Nc2ccc(CN3CCN(C)CC3)c(C(F)(F)F)c2)cc1C#Cc1cnc2[nH]ncc2c1 [GZD824 Dimesylate] | 37.4
O=[N+]([O-])c1ccc2c(c1)S(=O)(=O)C=C2 [Stattic] | 48.5
CNC(=O)c1ccccc1Nc1nc(Nc2ccc(N3CCOCC3)cc2OC)ncc1Cl | 90.7 ± 4.2
C=CC(=O)Nc1cccc(Sc2nc(Nc3ccc(N4CCN(C)CC4)cc3)ncc2Cl)c1 | 57.4
CCn1nnc2c(N3CCOCC3)nc(-c3ccc(NC(=O)Nc4ccc(C(=O)N5CCN(C)CC5)cc4)cc3)nc21 | 67.6
NC(=O)c1ccncc1 [Isonicotinamide] | 109
c1cc2c(cc1C1CCCCC1)c1c3n2CCNC3CCC1 (centres undefined) [Tetrindole mesylate] | 129
Nc1ncnc2c1c(-c1cnc3[nH]ccc3c1)nn2C1CCCC1 | 44.2
CC1(C)C(=O)NC2=C1C(=O)C(=O)c1ccccc12 | 59.6 and 42.6

Structure (SMILES) | mean cytoplasmic OPP incorporation
CNC(=O)c1nn(C)c2c1C(C)(C)Cc1cnc(Nc3ccc(N4CCN(C)CC4)cc3)nc1-2 | 89.3 and 44.9
C=CC(=O)c1ccc2ccccc2c1 | 100
CC(C)(C)n1nc(-c2cccc3ccccc23)c2c(N)ncnc21 [1-Naphthyl PP1] | 93
CNC(C)C1CCC(N)C(OC2C(N)CC(N)C(OC3OCC(C)(O)C(NC)C3O)C2O)O1 (centres undefined) [Gentamycin sulfate (Gentacycol)] | 107
CN(C)CCCn1cc(C2=C(c3c[nH]c4ccccc34)C(=O)NC2=O)c2ccccc21 | 90.7 and 79.3
COc1cc(OC)c(C(=O)CCCCN2CCC3(CC2)NC(=O)NC3=O)cc1NS(=O)(=O)c1ccc(C(F)(F)F)cc1 | 129
N[C@@H](Cc1cc(I)c(O)c(I)c1)C(=O)O [3,5-Diiodo-L-tyrosine] | 100
OCc1c[nH]c2ccccc12 [Indole-3-carbinol] | 113
CC(C)C[C@H](NC(=O)N[C@H](C(=O)N[C@@H](CCC(N)=O)C(=O)N[C@@H](C)C=O)[C@@H]1CCNC(=N)N1)C(=O)O [Elastatinal] | 98.9
COc1cc(N2CCC(N)CC2)ccc1Nc1ncc(Cl)c(-c2c[nH]c3ccccc23)n1 | 36.5
Cn1cc(C2=C(c3ccc(Cl)cc3Cl)C(=O)NC2=O)c2ccccc21 | 104 and 106
CSCCC(C=O)NC(=O)C(CC(C)C)NC(=O)[C@H](CC(C)C)NC(C)=O (some centres undefined) [Calpain Inhibitor II (ALLM)] | 109
S=c1ccss1 [1,2-Dithiole-3-thione] | 115
O=C(/C=C/c1ccc(CN(CCO)CCc2c[nH]c3ccccc23)cc1)NO [LAQ824 (NVP-LAQ824, Dacinostat)] | 47.7
C[C@H]1CC[C@@]2(OC1)O[C@H]1C[C@H]3[C@@H]4CC[C@@H]5C[C@@H](O[C@@H]6O[C@H](CO)[C@H](O)[C@H](O)[C@H]6O[C@@H]6O[C@H](CO)[C@@H](O)[C@H](O)[C@H]6O)CC[C@]5(C)[C@H]4CC[C@]3(C)[C@H]1[C@@H]2C [Timosaponin A-III] | 111
CCO/C(O)=C1\C(C)=NC(c2ccccc2)=C(C(=O)OCc2ccc([N+](=O)[O-])cc2)C1C#Cc1ccccc1 (centres undefined) | 108
C=C(C)[C@@H](CC=C(C)C)C[C@@]12C[C@@H](CC=C(C)C)C(C)(C)[C@@](CC=C(C)C)(C(=O)C(C(=O)c3ccc(O)c(O)c3)=C1O)C2=O [Garcinol] | 100
CC1(C)CCC2=C(O1)c1ccccc1C(=O)C2=O | 110
O=C1Nc2ccc([N+](=O)[O-])cc2C1=O [5-Nitroisatin] | 104
CC(C)[C@@H](O)CC[C@@H](C)[C@H]1CC[C@H]2[C@@H]3CC=C4C[C@@H](O)CC[C@]4(C)[C@H]3CC[C@]12C [24(S)-Hydroxycholesterol] | 104
C[C@]12CC[C@@H](O)C[C@@H]1CC[C@@H]1[C@@H]2CC[C@]2(C)C=CC[C@@H]12 [3a, 5a-Androstenol] | 97.3

Structure (SMILES) | mean cytoplasmic OPP incorporation
CNCCN1CCC(OCc2ccccc2)CC1 | 111
NCCCCCCCCCCNS(=O)(=O)c1cccc2c(Cl)cccc12 [A-7 hydrochloride] | 115
CC1=CC(=O)c2ccccc2C1=O [Menadione] | 95.2
COc1cc2c(NC3CCN(C)CC3)nc(N3CCCN(C)CC3)nc2cc1OCCCN(C)C | 112
Cn1cc(C2=C(c3cn(CCCSC(=N)N)c4ccccc34)C(=O)NC2=O)c2ccccc21 [Ro 31-8220 Mesylate] | 30.3
Nc1ccc(CC(CC(=O)O)C(=O)O)cc1 [4-Amino-D, L-benzylsuccinic acid] | 104
CCOc1cc(N2CCC(O)CC2)ccc1Nc1ncc2c(n1)N(C)c1ccccc1C(=O)N2C | 110
CCCCC[C@H](O)CC(=O)CCc1ccc(O)c(OC)c1 [Gingerol] | 102
O=C(/C=C/c1ccc2ccccc2n1)c1ccncc1 | 26.3
O=C[C@@H]1CCCN1C(=O)[C@@H]1CCCN1C(=O)OCc1ccccc1 [Z-Prolyl-prolinal] | 98
c1ccc2c(Cc3c[nH]c4ccccc34)c[nH]c2c1 [Diindolylmethane] | 93.7
O=C(CCCCCCC(=O)Nc1ccccc1)NO [Vorinostat] | 41.9
COc1cccc(-c2cc(NCc3ccc4c(c3)OCO4)nc(N)n2)c1 | 92.3
Cc1ccc2nc(NCCN)c3ncc(C)n3c2c1 | 56.1
N#C/C(=C\c1ccc(O)c(O)c1)C(=O)NCCCCc1ccccc1 | 87.8
NC(=O)Nc1sc(-c2ccc(F)cc2)cc1C(N)=O | 76.5 ± 9.7
Cc1nc(N)sc1-c1ccnc(Nc2ccc(N3CCOCC3)cc2)n1 | 93.4
Cc1ccc(C(=O)Nc2cccc(C(F)(F)F)c2)cc1Nc1nc(-c2cccnc2)nc2c1cnn2C | 145
C1CCC(C(CC2CCCCN2)C2CCCCC2)CC1 (centres undefined) [Perhexiline maleate] | 53
Cc1ncc(-c2ccnc(Nc3ccc(S(C)(=O)=O)cc3)n2)n1C(C)C | 55.9
CC(C)c1ccc(Cn2ccc3c4c(N)nc(NC5CC5)nc4ccc32)cc1 | 40.1
